In ChEMBL document CHEMBL3988442, “University of Dundee, Small-Polar-MMV Screening Library” (2021):

Key:
[1] = target: T1, Aspartate--tRNA(Asp/Asn) ligase (Mycobacterium tuberculosis (strain ATCC 25618 / H37Rv)) (UniProt P9WFW3); test: Assay for Asp RNA synthetase-1 from Mycobacterium tuberculosis; assay type: functional; parameters: scale not given: direction of the effect not stated beside the values; conditions: 30 µM; further: in the data most compounds retested in dose-response had high values
T1 sequence (whole entry): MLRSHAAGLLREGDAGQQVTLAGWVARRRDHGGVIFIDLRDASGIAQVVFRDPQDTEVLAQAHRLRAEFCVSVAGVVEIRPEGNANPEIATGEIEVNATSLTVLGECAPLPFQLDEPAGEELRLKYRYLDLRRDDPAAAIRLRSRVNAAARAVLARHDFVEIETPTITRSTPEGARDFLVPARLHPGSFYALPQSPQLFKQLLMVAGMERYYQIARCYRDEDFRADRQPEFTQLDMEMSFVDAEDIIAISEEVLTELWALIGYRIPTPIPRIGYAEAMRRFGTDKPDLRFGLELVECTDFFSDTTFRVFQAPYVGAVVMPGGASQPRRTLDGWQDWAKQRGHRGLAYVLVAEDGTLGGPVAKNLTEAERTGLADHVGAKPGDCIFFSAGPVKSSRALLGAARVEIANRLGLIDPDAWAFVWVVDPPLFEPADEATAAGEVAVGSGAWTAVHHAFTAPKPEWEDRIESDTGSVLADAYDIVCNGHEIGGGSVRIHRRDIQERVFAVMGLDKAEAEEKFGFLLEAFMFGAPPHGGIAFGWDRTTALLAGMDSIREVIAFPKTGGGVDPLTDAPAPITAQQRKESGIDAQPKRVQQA

[2] = target: Shiga toxin 2 (Escherichia coli O157:H7) (UniProt P09385+P09386); test: E. coli 0.157:H7 Shiga Toxin SOP - stx2 screening assay; assay type: functional; parameters: scale not given: direction of the effect not stated beside the values; conditions: 30 µM

SMILES	Percent Effect [1] [%]	Percent Effect [2] [%]
Cc1cc(C)n(CCCNC(=O)C(C)NC(=O)c2ccccc2Cl)n1 (centres undefined)	1.92	-4.43
CN(C)S(=O)(=O)N1CCC2(CCCN(Cc3ccc(F)cc3)C2=O)C1 (centres undefined)	-2.05	-20.5
Cc1cc(C)n(CC2CCCN2C(=O)c2cccc3[nH]ncc23)n1 (centres undefined)	-2.45	-17.6
CCOc1cc(C(=O)N2CCCC(n3cncn3)C2)ccc1C (centres undefined)	1.17	17.5
O=c1cc(CN2CCCC2)nc2n1CCCN(Cc1ccsc1)C2	-4.85	-22.4
NCc1cnn(-c2ccccc2C(=O)NCc2ccncc2)c1	-3.11	13.2
Cc1cnn(C2CCCN(C(=O)c3cccc(Cn4ccnc4)c3)C2)c1 (centres undefined)	0.538	-30.9
CC(C)n1ccnc1CN1CCCN(C(=O)c2cccnc2O)CC1	-2.15	-43.9
Cc1ccc2cnn(CCC(=O)NCc3c(C)nn(C)c3C)c2c1	8.17	-18.4
CCN(CC)S(=O)(=O)N1CCCC(c2cccc(C(=O)O)c2)C1 (centres undefined)	-1.97	9.71
CCc1nc(CN2CCCN(C(=O)C(C)n3ccnc3)CC2)cs1 (centres undefined)	-1.76	8.27
Cc1noc(C)c1CNC(=O)c1ccc(NC2CC2)nc1	3.65	13.4
Cc1c(C(=O)NC(C)C(C)C)nnn1-c1cccc2c1CCN(C)C2 (centres undefined)	2.19	3.53
Cc1noc(C2CCN(C(=O)CCNS(C)(=O)=O)CC2)n1	-0.989	-13.5
COCCC(=O)N1CC2(CCN(Cc3cccc(Cl)c3)CC2)C1	-1.46	-17.6
NC(=O)c1ccc2c(c1)nc1n2CCN(Cc2ccccc2)C1	3.29	-9.11
COc1ccc(CN2CCCC(Cn3nc(C)nc3C)C2)cc1F (centres undefined)	0.335	-1.86
